Source: PubChem (The Scripps Research Institute Molecular Screening Center)
SRC2 TRFRET art: counter-screen for PPARgamma SRC-2 recruitment agonists: TR-FRET artefact; hits give high values; TR-FRET ratio at 8 µM; hit rate 0.4% among 200,000
SRC1 TRFRET art: flags TR-FRET format artefacts in PPARgamma SRC-1 recruitment agonist screen. TR-FRET detection artefact counter-screen, emission ratio; hits give high values. TR-FRET ratio at 8 µM. hit rate 0.34% among 99,000. AID 1051; in the data active = TR-FRET ratio above about 2300
SRC3 TRFRET art: TR-FRET artefact, counter-screen to PPARgamma/SRC-3 agonist assay. PPARgamma/SRC-3 format; hits give high values. TR-FRET ratio at 8 µM. hit rate 0.39% among 99,000. AID 1048
PPARg SRC2 recr: PPARgamma-driven SRC-2 recruitment agonism; activation, % at 8 µM; PPARgamma LBD-SRC-2 recruitment, biochemical; hit rate 0.34% among 200,000; P37231; in the data active = activation above about 22%;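 note: 0% = vehicle and 100% = reference agonist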
Target sequence (P37231 whole entry, looked up, the tested form may be a part): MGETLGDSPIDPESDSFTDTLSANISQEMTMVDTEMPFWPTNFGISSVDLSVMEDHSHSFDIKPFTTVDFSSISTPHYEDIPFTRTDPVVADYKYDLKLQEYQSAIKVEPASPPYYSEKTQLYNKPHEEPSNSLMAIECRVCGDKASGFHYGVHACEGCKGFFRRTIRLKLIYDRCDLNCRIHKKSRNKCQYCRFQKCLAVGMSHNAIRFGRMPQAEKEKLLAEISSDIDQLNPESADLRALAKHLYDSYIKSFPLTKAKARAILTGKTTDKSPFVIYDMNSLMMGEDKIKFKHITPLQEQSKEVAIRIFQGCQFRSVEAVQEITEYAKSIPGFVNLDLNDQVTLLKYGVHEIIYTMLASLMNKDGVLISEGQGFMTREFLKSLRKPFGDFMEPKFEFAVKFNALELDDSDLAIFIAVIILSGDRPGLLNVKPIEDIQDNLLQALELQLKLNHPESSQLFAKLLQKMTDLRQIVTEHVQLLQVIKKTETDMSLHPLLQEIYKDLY
PPARg SRC1 recr: PPARgamma-driven SRC-1 recruitment agonism; P37231; PPARgamma-SRC-1 coactivator recruitment biochemical assay; activation, % at 8 µM; hit rate 0.41% among 200,000; in the data active = activation above about 19%;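 note: 0% = DMSO and 100% = reference agonist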
PPARg SRC-3 ag: promotes SRC-3 coactivator recruitment by human PPARgamma; activation, % at 8 µM; AID 731; P37231; biochemical PPARgamma/SRC-3 coactivator recruitment assay; hit rate 0.26% among 200,000; in the data active = activation above about 23%;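 note: 0% = DMSO and 100% = reference agonist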
Starred values were filed as active, the others as inactive; x = no result shown. In the library only some 0.84% were active in any assay of this set; here they are far more common. Cut-off read from the data, not from the text of the source, unless noted: active = TR-FRET ratio above about 2000; inactive = the rest.

SMILES	SRC2 TRFRET art	SRC1 TRFRET art	SRC3 TRFRET art	PPARg SRC2 recr	PPARg SRC1 recr	PPARg SRC-3 ag
O=C(O)c1ccc2c3c(cccc13)C(=O)N(c1ccccc1)C2=O	1684	1776	1701	-4	5	-5
Cc1ccc(S(=O)(=O)NCCC(=O)N2CCN(Cc3ccccc3)CC2)cc1	1431	1664	1438	-7	-1	-4
COc1ccc(-c2csc3nc(C)nc(N4CCN(c5ccc(C(C)=O)cc5)CC4)c23)cc1OC	1584	1874	2053*	0	2	0
O=C(CSc1ccccc1)NCCCN1CCOCC1	1558	x	x	-3	4	-12
COc1ccccc1OC(=O)CCN1c2ccccc2Sc2ccccc21	1756	1668	2481*	5	-9	-2
Clc1ccc(-n2nnnc2CN2CCOCC2)cc1	1665	x	x	1	6	1
CCOc1cccc2cc(C(=O)Nc3cc(C)on3)c(=O)oc12	1720	x	x	6	38*	3
CC(C)C(C)(C#N)NC(=O)CSc1nc2scc(-c3ccc(F)cc3)c2c(=O)n1Cc1ccccc1 (stereo not drawn)	2522*	2769*	2793*	-5	1	6
CCOC(=O)C1=C(C)Nc2ccccc2N=C1NC(=O)c1cccc(S(=O)(=O)N(C)C)c1	1733	x	x	4	4	4
Cc1ccc(Cn2cc(SCC(=O)Nc3nccs3)c3ccccc32)cc1	2880*	x	x	-2	-5	2
[O-]/C(=C(\C(=S)Nc1ccccc1F)[n+]1ccccc1)c1ccc(-c2ccccc2)cc1	1913	2348*	1857	9	1	1
CCOC(=O)c1oc2ccc(S(=O)(=O)N3CCC(C)CC3)cc2c1C	1625	x	x	-1	46*	15
CC1CCN(c2nnc(N)s2)CC1	1590	x	x	2	-4	7
COc1ccc(OC)c(-c2c3c([nH]c(=S)c2C#N)CCCC3)c1	1970	2339*	2033	16	18	8
CC(=O)c1c(C)n([O-])c2cc(F)c(F)cc2[n+]1=O	1532	1859	1493	6	8	0
CC(C)n1c(SCC(=O)NCc2ccco2)nc2c1c(=O)n(C)c(=O)n2C	1612	x	x	3	20*	-1
Brc1ccc(-c2csc(N/N=C/c3ccco3)n2)cc1	1757	1707	1608	22*	3	1
Cc1noc(C)c1S(=O)(=O)Nc1ccc(C(=O)NCc2ccccc2)cc1	1466	x	x	0	2	-20
O=C(N/N=C/c1ccc(O)cc1)c1csc2ccccc12	1408	x	x	1	46*	-1
CC1CCN(S(=O)(=O)c2ccc3c(c2)oc(=O)n3CC(=O)N2c3ccccc3CC2C)CC1 (stereo not drawn)	2000*	x	x	16	10	9
O=C(NCc1n[nH]c(=S)n1-c1cccc(Cl)c1)c1cccs1	1414	1690	1538	2	-5	9
O=C(Nc1cccc(NS(=O)(=O)c2ccc(S(=O)(=O)NC3CC3)cc2)c1)c1ccccn1	1559	x	x	7	23*	-2
FC(F)(F)c1nnc2c(Sc3ccc(Cl)cc3)nc3ccccc3n12	1457	x	x	9	32*	3
CC(=O)Nc1ccc(NC(=O)/C=C/c2ccccc2)cc1	1730	2103	1660	4	3	5
COCCNc1oc(-c2cccs2)nc1S(=O)(=O)c1ccc(C)cc1	1626	1747	1609	-4	4	5
SMILES	SRC2 TRFRET art	SRC1 TRFRET art	SRC3 TRFRET art	PPARg SRC2 recr	PPARg SRC1 recr	PPARg SRC-3 ag
O=C(CCSCc1ccccc1Cl)NCc1cccs1	1617	2618*	1723	2	28*	-5
Cc1ccc(Sc2cnn(-c3ccccc3)c(=O)c2Cl)cc1	2023*	x	x	19	9	7
COc1ccccc1Nc1nc(C)cc(=O)[nH]1	1643	x	x	-5	7	6
Cc1cc2ccccc2n1CCNC(=O)c1ccc(S(=O)(=O)N2CCOCC2)cc1	1798	2656*	2905*	3	0	3
O=C(/C=C/c1ccccc1)NC(=S)Nc1ccc(CN2CCOCC2)cc1	1532	1862	1810	4	5	0
O=C(COc1ccccc1)Nc1ccccc1N1CCN(c2ccccc2)CC1	1536	x	x	6	13	2
Cc1ccc(-c2csc(NC(=O)c3cc([N+](=O)[O-])ccc3N3CCOCC3)n2)cc1	1581	1659	2579*	-6	1	23*
Cc1ccc(N=Nc2c(N)n(-c3ccccc3)[nH]c2=O)cc1	1609	x	x	9	7	26*
CCOc1ccc(C(C)=O)cc1CC(C(N)=O)C(N)=O	1549	x	x	9	4	-2
CSCCNC(C)=O	2040*	x	x	24*	-1	2
CCn1c(SCC(=O)OC)nnc1-c1ccncc1	1400	x	x	2	-3	3
N#Cc1c(-c2ccccc2)cc(-c2ccccc2)nc1SCc1nnc(-c2ccccc2)o1	1373	x	x	4	86*	-4
CC(C)(C)c1ccc(OCCCC(=O)N2CCOCC2)cc1	1540	1643	1487	2	-3	1
Cc1ccc(C(=O)Nc2ccccc2-c2ccccc2)o1	1392	x	x	4	-7	1
O=C1C=C(Nc2ccc(Cl)cc2)CC(c2ccccc2)C1 (stereo not drawn)	1424	1838	1375	3	8	-1
O=C(N/C=C/c1ccco1)OCc1ccccc1	1370	1736	1490	-4	-8	-2
COc1ccc2cc(Br)ccc2c1CC(=O)NC(C)(C)C	2017*	2214	2048	14	10	17
Cc1cc(OCC(=O)Nc2ccc3oc(-c4ccncc4)nc3c2)ccc1Cl	1643	x	x	9	42*	1
CCn1c(CNC(=O)c2ccco2)nnc1SCC(=O)c1ccccc1	1553	1609	1551	6	4	4
CCN1/C(=C/C=C/C=C/c2sc3ccccc3[n+]2CC)Sc2ccccc21	10856*	14504*	13609*	541*	448*	339*
Nc1nc(C2CCCN2S(=O)(=O)c2ccc(Cl)cc2)cs1 (stereo not drawn)	1686	x	x	7	21*	5
Cc1ccc2nc(SCC(=O)NCc3ccco3)c(C#N)cc2c1	2312*	x	x	16	10	10
Cc1ccc(CNC(=O)CSc2c3c(nc4ccc(Cl)cc24)CCCC3)o1	1885	x	x	16	13	19
